These results are taken from the OligoGym collection.
Also: reference of the scale not given here.

One test deals with AHCY. Briefly: pooled miR-30 sensor sort-seq; sequence = guide strand. As to conditions: shRNA.
TTGATGTTCACCTTCTCCACGG had a sensor-assay potency score (higher = more potent) of 0.235. TTCATCTGCTCAAAGTGCCGGC yielded a sensor-assay potency score (higher = more potent) of -0.375. In the case of TTGTCAAACTTGCTCTTGGTGA, the sensor-assay potency score (higher = more potent) was -0.625. The same measure, in the same setting: with TCATCTTGTAGAGGTTGTGGAC the figure was -0.726; with ATGATGTCAATACAGCCTGTGG, -1.59. The same measure, in the same setting: with TAGAGGTTGTCAAACTTGCTCT the figure was -0.554; with TCGATCTGCGCCATCACCTGGT, -0.451. Same read-out and setting: with TATAAGTCCACAGACCAGGTGA the figure was 0.25; with AAACTTGCTCTTGGTGACGGAG, -1.03; with TTACTCATCACGAAGCTGGGGT, 0.777. TTGCTTCTCAGTTAGCTTGGTC returned a sensor-assay potency score (higher = more potent) of -0.044. In the case of TTGTAGAGGTTGTGGACCCCAG, the sensor-assay potency score (higher = more potent) was -0.72. The same measure, in the same setting: then TTGGTGTGGATGAGGTTGGTGA, with -1.01; and TAACAGTCTATTCTAACCCCTG, with -0.522; and TTAACAGTCTATTCTAACCCCT, with -0.371. Sequence TAGCTTGGTCAACTTCACATTC had a sensor-assay potency score (higher = more potent) of -1.21. The same measure, in the same setting: then ACACACAATGGCATCATCCTTC, with -0.521; and TCTTTTAACATTATAGGCCAAA, with -1.21. TTCAGCCACTGCCTCATCCAGC gave a sensor-assay potency score (higher = more potent) of -0.886.

TTGATGGGGTCAATCTCGGTGA registered a sensor-assay potency score (higher = more potent) of -1.04. As to TTAGCTTGGTCAACTTCACATT, the sensor-assay potency score (higher = more potent) is -0.84.

The next test deals with AHDC1. Described as above. The conditions noted are these: shRNA.
Consider TTTGTATGTGGTCTTGTTCCGC, for which the sensor-assay potency score (higher = more potent) is 0.223.

In turn, TTGCTGTTAGCGCAGTCCTGGC gave a sensor-assay potency score (higher = more potent) of -1.57. Still for that read-out and setting: with AACTCTGGGACTGAGACCGGGC the figure was -0.558; with TCTGGTTCCAGTTGTAGCCGGG, 0.572; with ATGCTTGCCATCAAGCTCGGGA, -0.78. Still for that read-out and setting: with TTGGGTACCATGTAGCCACCGG the figure was -0.207; with TTTGCGGGTAGAGACCACTGGG, -0.394; with TAGCTTGCTGCTCGTCCTGGTG, -0.838. The same measure, in the same setting: with TTGTATGTGGTCTTGTTCCGCC the figure was -0.176.

TTCTTCATCTTCAGCAGCGGGG: the sensor-assay potency score (higher = more potent) was -0.945. TTGAACTGGGTGCTGTCGGAGG yielded a sensor-assay potency score (higher = more potent) of -0.689. Same read-out and setting: then TTGCGGGTAGAGACCACTGGGG, with -0.627.

A further test addresses AIG1. The test is described as above. The conditions noted are these: shRNA.
Sequence TTCGGGTATATCATCTCTCTGT displayed a sensor-assay potency score (higher = more potent) of -0.249. On to TAAATGATCCAGAACACTGCTA, for which the sensor-assay potency score (higher = more potent) came to 0.31.

In turn, TTTGGAAACAACTGTATTCTAT registered a sensor-assay potency score (higher = more potent) of -0.0597. In the case of TTATCAGTAATGACTTTGGGAA, the sensor-assay potency score (higher = more potent) was -0.914. As to TAATATAAAGGGCAGAACCGTC, the sensor-assay potency score (higher = more potent) is -1.19. Consider ATAAAGGGCAGAACCGTCGTGT, for which the sensor-assay potency score (higher = more potent) turned out to be 0.238. The sequence AATTCTTTAACACACAGTGAGG showed a sensor-assay potency score (higher = more potent) of -1.45.
